HSP90 inh = blocks HSP90-mediated luciferase refolding in reticulocyte lysate. Rabbit reticulocyte lysate, luciferase refolding luminescence, 3 h. inhibition, % at 5.6 µM. 290,000 tested, 0.91% active. AID 1789;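 active = inhibition above the screen-wide mean plus 3 SD, computed separately per campaign, cut at about 16% in these data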;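 note: inhibitors lower the luminescence because luciferase stays unfolded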
HSF-1 act = increases HSF-1 driven luciferase reporter signal; NIH3T3-HGL HSF-1 luciferase reporter, MG132, 8 h; 100% = twice DMSO control signal; activation, % at 9 µM; 300,000 tested, 1.7% active; AID 504408;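 active = mean replicate activation of at least 50% with a set share of replicates each reaching 50%; inconclusive = only one of those two conditions met; inactive = mean below 50% and too few replicates reaching it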
dFosB activator = activators of mouse delta FosB homodimer; P13346; purified delta FosB, TAMRA-CDK5 oligo fluorescence polarization; percent of positive-control signal above neutral wells; activation, % at 25 µM; 340,000 tested, 0.99% active; AID 493131;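 active = mean activation above about 17%, with every replicate also reaching it, limit read from the data, passing the limit was not always enough; inconclusive = only one of the two conditions met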
Target sequence (P13346 whole entry, looked up): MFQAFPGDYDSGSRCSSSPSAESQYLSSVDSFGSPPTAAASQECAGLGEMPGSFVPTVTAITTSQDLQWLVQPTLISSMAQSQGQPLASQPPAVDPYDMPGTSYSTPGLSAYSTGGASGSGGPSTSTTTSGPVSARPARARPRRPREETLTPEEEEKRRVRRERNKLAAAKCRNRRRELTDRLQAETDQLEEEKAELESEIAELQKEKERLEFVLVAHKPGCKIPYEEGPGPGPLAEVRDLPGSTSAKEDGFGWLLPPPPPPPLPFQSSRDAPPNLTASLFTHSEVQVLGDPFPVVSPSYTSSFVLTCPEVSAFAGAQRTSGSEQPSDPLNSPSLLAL
HSF1 inh = HSF1 inhibition; NIH3T3-HGL HSE-luciferase, MG132-induced, luminescence 8 h; active compounds read low; activity change, negative = inhibition, % at 7.5 µM (by protocol); 300,000 tested, 0.77% active; AID 2098;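 active = more than half of replicate wells show activity change below -50%, luminescence cut by over half; inconclusive = some wells, but at most half, below -50%; inactive = no replicate well below -50%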;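 note: luciferase reports HSF-1 transcriptional activity via heat shock element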
MPTP block = inhibitors of mitochondrial permeability transition pore | isolated mouse mitochondria, Ca2+ swelling absorbance, 30 min | inhibition, % at 10 µM | 360,000 tested, 1.4% active;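 active = inhibition of 50% or more, scaled per plate between neutral and stimulator controls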
Platelet DG rel = modulates dense granule release in human platelets. human platelet-rich plasma, SFLLRN dense granule ATP release, luminescence. inhibition, %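 (compounds screened at 7.5 µM in platelet-rich plasma)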. 300,000 tested, 0.22% active. AID 1663;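 active = mean replicate score, as percent of positive control, at or above 50; inconclusive = mean below 50 but at least one replicate at or above 50; inactive = mean and every replicate below 50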
MPTP counter = Rhodamine 123 counter-screen of mitochondrial pore hits | inhibition, % at 10 µM | 5,000 tested, 78% active | isolated mitochondria, membrane potential, Rhodamine 123 fluorescence | shares compounds with MPTP block; in the data active = inhibition above about 22%
MPTP swell DR = dose response confirmation of mitochondrial permeability transition pore inhibitors; shares compounds with MPTP block; IC50, µM; AID 651561; 780 tested, 58% active; isolated mitochondria swelling, absorbance; in the data active = IC50 below about 20 µM
MPTP counter DR = MPTP inhibitor counter-screen activity, dose response; AID 651564; shares compounds with MPTP block; IC50, µM; 780 tested, 49% active; isolated mitochondria counterscreen, fluorescence read-out; in the data active = IC50 below about 80 µM
Each line names hits and unclear results; the compound was inactive in the other large screens (follow-up assays come after a bar, where shown). Hits are enriched below; roughly 4.9% of the tested compounds scored in any of these assays.

Cc1ccc(S(=O)(=O)Nc2ccc(NC(=O)Nc3cccc(C(F)(F)F)c3)cc2)cc1	MPTP block 97.7 | MPTP counter 61.4
C#CCOCCOCCOCCNc1nc(N2CCN(C(=O)[C@H](CCCCN)n3cc(CN)nn3)CC2)nc(N2CCN(C(=O)[C@H](CCCN=C(N)N)n3cc(C(N)[C@H](C)CC)nn3)CC2)n1 (stereo partly specified)	MPTP block 84 (no result: HSP90 inh, HSF-1 act, HSF1 inh, Platelet DG rel) | MPTP counter inactive | MPTP swell DR inactive | MPTP counter DR inactive
CC(=O)c1cn(CCOc2cc(C)ccc2C)c2ccccc12	MPTP block 97.4 | MPTP counter 83.2
CC1(C)CC(=O)C(C(C2=C(O)CC(C)(C)CC2=O)c2ccc(Br)s2)C(=O)C1 (stereo unspecified)	HSF-1 act 123.8, MPTP block 73.1 | MPTP counter 79.6
COCCCNCCCCOc1ccc(OCc2ccccc2)cc1	none
COCCNC(=O)C1CCCN(C(=O)C2(c3ccc(Cl)cc3)CCCC2)CC1 (stereo unspecified)	none (no result: HSP90 inh, HSF-1 act, dFosB activator, HSF1 inh, Platelet DG rel)
COC(=O)c1ccc(CO/N=C/c2cccc([N+](=O)[O-])c2)cc1	none
O=C(COC(=O)C1CC2C=CC1C2)Nc1cccc(S(=O)(=O)N2CCCCCC2)c1 (stereo unspecified)	MPTP block 65.1 | MPTP counter 70.2
COc1ccc([C@H]2N[C@]3(CCCN(Cc4ccco4)C3=O)[C@H]3C(=O)N(Cc4ccccc4)C(=O)[C@@H]23)cc1	none (no result: HSP90 inh, HSF-1 act, dFosB activator, HSF1 inh, Platelet DG rel)
COc1ccc(CN2CCC(CO)(CCOc3ccccc3)CC2)c(OC)c1C	none
COc1ccc(NC(=O)CS(=O)CC(=O)Nc2cccc3cccnc23)cc1 (stereo unspecified)	none
O=C(c1ccc(S(=O)(=O)N2CCc3ccccc3C2)cc1)N1CCCCC1	none
Cc1ccc(C(=O)N(CC(=O)Nc2ccc(Cl)c(Cl)c2)Cc2ccco2)cc1	MPTP block 53.0 | MPTP counter 70.7
OC(COCc1cccs1)CN1CCN(c2cccc(C(F)(F)F)c2)CC1 (stereo unspecified)	none
CCC(=O)Nc1ccccc1C(=O)OCC(=O)c1ccc2ccccc2c1	none
O=C(Nc1ccccc1Cl)c1cc[n+]([O-])cc1	none
C=CCN1C(=O)/C(=C2/Sc3ccccc3N2C)SC1=Nc1ccccc1C	none
Cc1ccccc1OCC(=O)OCC(=O)Nc1cc(S(=O)(=O)N2CCCCC2)ccc1Cl	none (no result: HSP90 inh)
CCN(CC)S(=O)(=O)c1ccc(NC(=O)Nc2cccc(C(F)(F)F)c2)cc1	MPTP block 84.2 | MPTP counter 73.9
CC1(O)CC(c2ccc(Cl)cc2)=NN1C(=O)c1ccc(Cl)cc1 (stereo unspecified)	MPTP block 68 | MPTP counter 88
CN[C@@H](C)C(=O)NC[C@H]1O[C@@H](n2cnc3c(N)ncnc32)[C@H](O)[C@@H]1O	none (no result: HSP90 inh, HSF-1 act, HSF1 inh, Platelet DG rel)
Cc1ccc(NC(=O)C(C)c2cccc(C(=O)c3ccccc3)c2)cc1O (stereo unspecified)	MPTP block 96 | MPTP counter 84
O=C(NCCc1ccccc1)C(=O)Nc1ccc([N+](=O)[O-])cc1	none
COc1ccc(Nc2nc3ccccc3nc2NS(=O)(=O)c2cccs2)cc1	MPTP block 61 | MPTP counter 64
COc1cc(C(=O)Nc2ccncc2)cc(OC)c1OC	none
CCOP(=O)(OCC)C(NC(=O)Nc1ccc(Cl)c(Cl)c1)c1ccccc1 (stereo unspecified)	MPTP block 60.0 | MPTP counter 55.7
Cc1ccccc1C(=O)Nc1ccc(C(=O)N/N=C/c2ccc(O)cc2)cc1	none
c1ccc(-c2csc3ncnc(NCC4COc5ccccc5O4)c23)cc1 (stereo unspecified)	MPTP block 97.0 | MPTP counter 85.0
Cc1cccc(C(=O)O/N=C(\N)c2cccc([N+](=O)[O-])c2)c1	none
CCCCCN(C(=O)CCC(=O)OCC(=O)N1CCCCC1CC)c1c(N)n(CCCC)c(=O)[nH]c1=O (stereo unspecified)	none (no result: HSP90 inh, HSF-1 act, HSF1 inh, Platelet DG rel)
CCCc1cc(=O)[nH]c(SCC(=O)NCCC2=CCCCC2)n1	none
O=C(CCCCCN1C(=O)c2ccccc2C1=O)Nc1ccc(S(=O)(=O)N2CCCCC2)cc1	none
O=C(NCc1cc([N+](=O)[O-])ccc1O)c1cccc(NS(=O)(=O)c2ccccc2)c1	none
COc1ccc(Cl)cc1C(=O)CSc1nnnn1C	none
Cc1c(C(=O)N/N=C/c2ccc(N(C)C)cc2)[nH]c2ccc(Cl)cc12	MPTP block 80.2 | MPTP counter 74.3
NNC(=O)c1csc(COc2cc(Cl)cc(Cl)c2)n1	none
COc1cccc(/C=C2/Sc3ccc(C(=O)NCCN4CCCC4)cc3NC2=O)c1	dFosB activator 36.1, MPTP block 55.4 | MPTP counter inactive | MPTP swell DR 5.96 | MPTP counter DR 77.4
CCCNC(=O)c1cc(C2CCCCN2S(=O)(=O)Cc2cccc(C(F)(F)F)c2)on1 (stereo unspecified)	none (no result: HSP90 inh, HSF-1 act, dFosB activator, HSF1 inh, Platelet DG rel)
Nc1nc2cc(Cl)ccc2cc1C(=O)NCCCc1ccccc1	none (no result: HSP90 inh, HSF-1 act, dFosB activator, HSF1 inh, Platelet DG rel)
CCCCCCc1cc2cc(C(=O)Nc3ccccc3)c(=O)oc2cc1O	MPTP block 72.6 | MPTP counter inactive
O=C(Nc1ccc(Oc2cccc(C(F)(F)F)c2)nc1)c1cccs1	MPTP block 50 | MPTP counter 57
O=C(Nc1cc(S(=O)(=O)Nc2ccccc2Cl)ccc1O)c1sc2cc(Cl)ccc2c1Cl	dFosB activator 100.8, MPTP block 94.2 | MPTP counter inactive
Clc1ccc2c(N/N=C/c3ccccc3Br)ccnc2c1	HSF-1 act 66, dFosB activator 46, MPTP block 57 | MPTP counter 99
O=C(Cc1ccc(F)cc1)Nc1nc(-c2ccc(F)c(F)c2)cs1	MPTP block 58.6 | MPTP counter 85.6
O=C(CCN1Cc2ccccc2C1)c1ccc2c(c1)OCCO2	none
O=C(Nc1nc(-c2ccc(Cl)cc2)cs1)NC1CCCCC1	MPTP block 92.5 | MPTP counter 88.0
O=C1NC(=S)S/C1=C\c1cc(Cl)ccc1Cl	MPTP block 98.5 (no result: HSP90 inh, HSF-1 act, HSF1 inh, Platelet DG rel) | MPTP counter 84.0
O=C(CNc1ccc(C(F)(F)F)cc1)Nc1cccc(S(=O)(=O)N2CCCCC2)c1	MPTP block 66 (no result: HSP90 inh, HSF-1 act, dFosB activator, HSF1 inh, Platelet DG rel) | MPTP counter 90
COc1ccc(CS(=O)(=O)CC2(O)CCN(C(=O)c3cccc(C(F)(F)F)c3)CC2)cc1	none
Cc1c(Cl)cccc1NCC(=O)Nc1ccc(Cl)cc1F	MPTP block 56.7 | MPTP counter 57.0
S=C(Nc1ccccc1Oc1ccccc1)Nc1cccc(Cl)c1Cl	MPTP block 77.8 | MPTP counter 68.8
CCC(C)Nc1ccc(NC(C)CC)cc1 (stereo unspecified)	none (no result: HSP90 inh, HSF-1 act, HSF1 inh, Platelet DG rel)

Screening results (PubChem)
